# Compounds with a hit are over-represented: about 13% of the library has one in this group of screens.
# USP2a inhib: blocks human ubiquitin-specific protease USP2a | O75604 | AID 927 | Potency, µM (titrated, usually from 38.3 µM), for the others: top-dose activity change, negative = inhibition, actives largely listed as inhibitors | 60,000 compounds, 0.1% hits | USP2a enzymatic assay, qHTS inhibition; also: potency is read from the fitted curve at half-maximal effect; nearly all actives have a fitted effect of over 60% in size
# Target sequence (O75604 whole entry, looked up): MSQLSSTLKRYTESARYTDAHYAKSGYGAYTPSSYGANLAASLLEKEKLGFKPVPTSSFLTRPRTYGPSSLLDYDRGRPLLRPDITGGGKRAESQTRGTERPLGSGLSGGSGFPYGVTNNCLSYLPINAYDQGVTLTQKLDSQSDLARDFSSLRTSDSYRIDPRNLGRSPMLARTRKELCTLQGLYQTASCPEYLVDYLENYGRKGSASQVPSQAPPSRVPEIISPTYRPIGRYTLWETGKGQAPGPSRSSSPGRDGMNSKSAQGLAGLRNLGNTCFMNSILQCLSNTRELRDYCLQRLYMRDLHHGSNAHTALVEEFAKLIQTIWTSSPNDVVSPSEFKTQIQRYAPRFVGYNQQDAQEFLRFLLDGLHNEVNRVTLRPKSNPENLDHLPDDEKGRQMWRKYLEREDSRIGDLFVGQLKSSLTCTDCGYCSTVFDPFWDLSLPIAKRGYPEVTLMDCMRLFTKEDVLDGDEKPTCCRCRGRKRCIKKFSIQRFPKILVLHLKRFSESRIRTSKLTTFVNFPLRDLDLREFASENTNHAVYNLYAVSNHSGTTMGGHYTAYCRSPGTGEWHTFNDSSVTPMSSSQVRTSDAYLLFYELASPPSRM
#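 Coupled readout: USP2-cleaved Ub-PLA2 (20nM final) turns over NBD C6-HPC (20uM final), Ex 460nm/Em 535nm after 2.5 h, time-zero read flagging artifacts. Enzyme (20nM final, pH 8.0 Tris) given 30 min RT with compound first; NEM defines full inhibition.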
# A350 autofl: compound fluoresces in the Alexa 350 spectral region; 59,000 compounds, 11% hits; max dye-equivalent concentration, M; Compound autofluorescence, 340/450 nm, Alexa 350 dye-equivalents; hits give high values; in the data active = max dye-equivalent concentration above about 10 nM; inconclusive = mostly about 1.1 nM to 9.6 nM
# HADH2 inhib: blocks human hydroxyacyl-CoA dehydrogenase type II. Q99714. recombinant HADH2, NADH fluorescence, beta-hydroxybutyryl-CoA. Potency, µM (titrated, usually from 57.1 µM), inactives show at the top dose activity change, negative = inhibition, actives largely listed as inhibitors. 73,000 compounds, 3.4% hits. AID 886; also: potency is read from the fitted curve at half-maximal effect; % is scaled to controls: 0 for no effect and ±100 for the full control effect; nearly all actives have a fitted effect of over 60% in size
#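 Activity measured as NADH fluorescence gain (360/450 nm), taken as the change between first and last reads of a 4-min kinetic run. Conditions: pH 9.0 Tris buffer, 20 nM E. coli-expressed His-tagged enzyme, 1 mM NAD+, 90 uM beta-hydroxybutyryl-CoA; 15-min compound preincubation.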
# AID923: qHTS Assay for Allosteric/Competitive Inhibitors of Caspase-1: Spectroscopic Profiling in AFC Spectral Region; Potency, µM (highest dose often 57.5 µM), for the others: at the top dose fluorescence increase, usual class: activators; compound fluorescence, AFC spectral region (405/520 nm); 75,000 compounds, 1.1% hits; also: potency is read from the fitted curve at half-maximal effect; 0% is about no effect
#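 Compound autofluorescence profiled at 405 nm ex/520 nm em during kinetic caspase 1 run (50 nM enzyme, 5 uM Ac-WEHD-AFC, HEPES pH 7.5, 10 mM DTT). Titration up to 57 uM; baseline from regression intercept, normalized to AFC standard curve.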
# 4MU fluor: compounds fluorescent in 4-MU spectral region; AID 589; max dye-equivalent concentration, M; 59,000 compounds, 11% hits; compound autofluorescence, 340/450 nm, 4-MU equivalents; hits give high values; in the data active = max dye-equivalent concentration above about 10 nM; inconclusive = mostly about 1.1 nM to 9.6 nM
#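 Compounds in 100 mM Tris, pH 8.0, incubated 15 min at room temperature, then fluorescence read at 340 nm excitation/450 nm emission. Signal converted to 4-MU dye-equivalent concentration using an on-plate six-point 4-MU standard curve.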
# HSD17B inhib: inhibitors of human HSD17B10 dehydrogenase | AID 893 | Q99714 | 75,000 compounds, 7.6% hits | recombinant HSD17B10, NADH fluorescence kinetic | Potency, µM (highest dose often 57.1 µM), for the others: at the highest dose activity change, negative = inhibition, most hits filed as inhibitors;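 also: the protocol describes HADH2 (HSD17B10) and not the HSD17B4 of the title; potency is read from the fitted curve at half-maximal effect; % is scaled to controls: 0 for no effect and ±100 for the full control effect; nearly all actives have a fitted effect of over 70% in size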
#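 His-tagged E. coli-expressed HADH2 at 20 nM in 100 mM Tris-HCl pH 9.0 with 0.01 % Tween-20, preincubated 15 min with compound at room temperature. Reaction with 1 mM NAD+ and 90 uM beta-hydroxybutyryl coenzyme A; NADH fluorescence (360/450 nm) read kinetically over 4 min, last minus first point.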
# Numbers without * were called inactive; i = inactive; u = inconclusive; x = no result given; [ ] = another dose, or the depositor's remark. Unless noted, calls follow the shape of the dose curve; as a rule, active = well fitted curve in the direction sought with a large enough effect; inconclusive = small, poorly fitted or top-dose-only effect, or another doubt; inactive = no such curve, though single readings can be large; an effect the other way counts as inactive or inconclusive.
SMILES,USP2a inhib,A350 autofl,HADH2 inhib,AID923,4MU fluor,HSD17B inhib
CC(C)(C)c1cc(Br)c(O)c(CN(Cc2cc(C(C)(C)C)cc(Br)c2O)C2CCCCC2)c1,x,i,u,-3%[11.5 µM],i,-1%[11.4 µM]
C=CCN1CCc2c(cc(O)c(O)c2Br)[C@H](c2ccccc2)C1,12%,i,0.79µM*,-1%,i,u
COc1ccc(-c2nc(CS(=O)CC(=O)NCc3ccco3)c(C)o2)cc1 (configuration not stated),x,x,-21%,2%,x,u
c1csc(-c2nnc(-c3ccc(N4CCOCC4)cc3)o2)c1,x,1.3e-07M*,u,1%,1.5e-07M*,32µM*
CN(C)CCCn1c2c3ccccc3ccc2c2oc(=O)c3ccccc3c21,x,3.8e-08M*,15%[11.4 µM],11%[11.5 µM],3.1e-08M*,u
CCOc1cc(CC(=O)N[C@@H](CC(C)C)c2ccccc2N2CCCCC2)ccc1C(=O)O,15%[17.1 µM],1.9e-08M*,1%[25.6 µM],-3%[25.7 µM],1.9e-08M*,1%[25.6 µM]
CCOC(=O)OCC1OC(c2ccc(C(C)=O)cc2)C=CC1Oc1ccc(-c2ccccc2)cc1 (configuration not stated),x,x,4%[11.4 µM],0%[11.5 µM],x,2%[11.4 µM]
CCOc1cc(-c2nnc(-c3ccco3)o2)cc(OCC)c1OCC,x,x,-4%,-4%,x,25µM*
COc1ccc(Cl)cc1NC(=O)Cn1cccc1,5%,i,0%,1%,i,-11%
CC(C)=CCC/C(C)=C/CO/N=C1/[C@H]2O[C@@H]2[C@@H](O)[C@H]2[C@H]1CCn1c(=O)n(C)c(=O)n12,x,x,8%[11.4 µM],0%[11.5 µM],x,2%[11.4 µM]
CCOC(=O)c1sc(=NC(=O)c2ccc(S(=O)(=O)N3CCOCC3)cc2)n(C)c1C,12%,7.3e-08M*,-7%,2%,7.4e-08M*,51%
COc1cc2c(cc1OC)-c1cc(NC3CCCC3)nc(=O)n1CC2,6%,1.2e-08M*,u,2%,4.8e-08M*,25µM*
O=C(c1coc(=O)c(Br)c1)N1CCCc2ccccc21,x,3.6e-07M*,x,x,3.3e-07M*,x
CCN(CC)c1ccc(-c2nn3c(-c4cccnc4)nnc3s2)cc1,x,1.4e-07M*,x,x,1.3e-07M*,x
CCCc1nnc(NC(=O)Nc2ccccc2OC)s1,x,i,x,x,i,x
CN=Cc1sc2ccccc2c1O,-3%,u,-9%,9%,u,-11%
Nc1nnc(-c2ccccc2Cl)s1,5%,i,u,0%,i,u
CC1(C)CCCN(C(=O)c2coc(=O)c(Br)c2)C1,-2%,1.3e-06M*,13µM*,5%,9.7e-07M*,32µM*
CC1(C)Cc2c(sc3ncn4nc(CCC(=O)O)c(=O)nc4c23)CO1,-1%,1.4e-08M*,-8%,-1%,1.3e-08M*,32µM*
COC(=O)Nc1nnc(-c2ccncc2)s1,-6%,3.3e-07M*,16µM*,1%,3e-07M*,25µM*
O=[n+]1cc(-c2ccccc2)n([O-])c2c1CCC2,-10%,1.3e-08M*,7%,-2%,u,8%
O=C(c1cccs1)N1CCCc2ccccc21,-2%,3.1e-08M*,-9%,6%,2.7e-08M*,-7%
COc1cc(OC)c(-c2nn3c(-c4ccncc4)nnc3s2)cc1OC,-29%,1.5e-08M*,-2%,1%,1.4e-08M*,10%
CN1CCN(Cc2nc3c([nH]2)c(=O)[nH]c(=O)n3C)CC1,-5%,1.6e-08M*,4%,2%,5.7e-08M*,-7%
O=C(O)c1ccc(Cl)cc1Cl,x,x,2%,15%,x,6%
SMILES,USP2a inhib,A350 autofl,HADH2 inhib,AID923,4MU fluor,HSD17B inhib
CCOC(=O)C(C(=O)OCC)C(=O)c1cc(OC)c(OC)c(OC)c1,-7%,i,5%,-2%,i,1%
COc1ccccc1S(=O)(=O)Cc1ccc(C(=O)NC2CCCCC2)o1,16%,u,7%,-1%,1.1e-08M*,-7%
N#CC1=C(N)C(C#N)(C#N)[C@H](c2c(F)cccc2F)[C@H]2CC3(CC=C12)OCCO3,12%,1.8e-08M*,11%,9%,1.4e-08M*,22%
CN(C)CCNC(=O)c1cc2cc(Br)ccc2oc1=O,x,x,-3%,0%,x,2%
Cn1c(N2CCOCC2)nc(-c2ccccc2)c1-c1ccccc1,4%,u,25µM*,-2%,u,32µM*
Brc1ccccc1-c1nnc(-c2cccnc2)o1,6%,i,-2%,0%,i,0%
COc1cc(C(=O)OCc2cc3ccccc3[nH]c2=O)cc(OC)c1OC,1%,i,10%,-2%,i,-3%
Cc1cc(=O)oc2c(N)c(O)ccc12,x,x,u,2%,x,-9%
Oc1oc(-c2ccco2)nc1C=Nc1ccccc1,-19%,1.8e-08M*,-18%,-1%,1.5e-08M*,-7%
CCOc1cccc(-c2nnc3sc(-c4cccs4)nn23)c1,x,i,x,x,i,x
CCCC(=O)Nc1nnc(-c2cccc(OCC)c2)s1,10%,u,0%,-1%,u,20µM*
COc1cc2nc(CN3C(=O)c4ccccc4C3=O)oc(=O)c2cc1OC,1%,x,4%,0%,x,124%
CCc1ccccc1O,x,x,-6%,-5%,x,2%
CC(=O)OC1CC[C@]2(C)C(=CCC3C4CCC(C(C)CCCC(C)C)[C@]4(C)CCC32)C1 (some centres not stated),4%,x,x,0%,x,1%
Cc1cc(=O)oc2cc(OCCSCCN3CCOCC3)ccc12,x,1e-08M*,x,x,u,x
COc1ccc(CNC(=O)C(c2cccs2)N(C(=O)c2csnn2)C2CC2)cc1 (configuration not stated),0%,1.1e-08M*,-11%,-1%,1.1e-08M*,1%
O=C(O)CCC(=O)OC[C@@H](NC(=O)C(Cl)Cl)C(O)c1ccc([N+](=O)[O-])cc1 (some centres not stated),3%,x,x,0%,x,3%
Nc1c(S(=O)(=O)O)cc(S(=O)(=O)O)c2ccc(N=Nc3ccccc3)c(O)c12,x,1.3e-08M*,-4%[11.4 µM],-1%[11.5 µM],1.1e-08M*,-12%[11.4 µM]
O=[n+]1c2c(n([O-])c3c1CCC3)CCCC2,-3%,i,-8%,-1%,i,-4%
CC(C)[C@@H](CC(=O)N[C@@H]1CCNC[C@H]1C(=O)N[C@H](CC(=O)N[C@@H](CCC(=O)O)CC(=O)O)Cc1ccccc1)NC(=O)C[C@H](Cc1ccccc1)NC(=O)[C@@H]1CNCC[C@H]1N,x,x,10%,x,x,x
c1ccc2nc(N3CCOCC3)c(N3CCOCC3)nc2c1,4%,i,-1%,1%,i,1%
Cc1ccc(NC(=O)c2cc(-c3ccco3)on2)cc1C,13%,i,-22%,0%,i,25µM*
CC(=O)N1CCC2(CCCN(c3ccncc3)C2)CC1,-10%,i,2%,-2%,i,5%
CC(C)(C)OCC1CO1 (configuration not stated),x,x,8%,5%,x,5%

# Compound activity (PubChem BioAssay)
